Source: PubChem BioAssay AID1159580 (chemical genetic matrix, 2015)
Screen size: about 5,500 compounds; about 2,000 (36%) were called active. Another 18% or so got no clear call; they are omitted. Rule as the data show it: active = normalized growth mostly below about 0.91 (no sharp cut-off); inconclusive = no clear call, values can overlap the other calls; inactive = mostly above about 0.92. Some of the results follow.

Test: chemical genetic growth profiling, strain panel (AID 1159580);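 also: tested at 20 µM; growth read once vehicle control cultures reached saturation at 30 °C; 1 = growth at the plate median or of vehicle wells; lower values mean less growth of the strain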
Settings: S. cerevisiae deletion strains, growth OD
[1] = locus YHR030C, strain SLT2, active compounds read low
[2] = locus YHR079C, strain IRE1, active compounds read low
[3] = locus YJL095W, strain BCK1, active compounds read low
[4] = locus YJR066W, strain TOR1, active compounds read low
[5] = locus YLR113W, strain HOG1, active compounds read low
[6] = locus YNL183C, strain NPR1, active compounds read low
[7] = locus YOR231W, strain MKK1, active compounds read low
[8] = locus YPL256C, strain CLN2, active compounds read low

Measured: normalized growth

Cc1cccc(C#Cc2ccccc2)n1
inactive: locus YAL040C, strain CLN3, active compounds read low 0.997 | locus YCL061C, strain MRC1 (second series), active compounds read low 0.968 | locus YDR363W, strain ESC2, active compounds read low 1.05 | locus YER002W, strain NOP16, active compounds read low 0.986 | locus YGR078C, strain PAC10, active compounds read low 0.978 | locus YMR263W, strain SAP30, active compounds read low 0.993 | locus YMR307W, strain GAS1, active compounds read low 0.919 | locus YNL128W, strain TEP1, active compounds read low 0.992 | locus YNL175C, strain NOP13, active compounds read low 0.977 | locus YNL197C, strain WHI3, active compounds read low 1 | locus YNL224C, strain SQS1, active compounds read low 1 | locus YNL322C, strain KRE1, active compounds read low 0.976 | locus YOR083W, strain WHI5 (second series), active compounds read low 0.918

CC(C)(CO)C(O)C(=O)NCCCO (stereo unspecified)
inactive: locus YAL021C, strain ccr4, active compounds read low 1 | locus YAL026C, strain drs2, active compounds read low 1.02 | locus YAL030W, strain snc1, active compounds read low 1.02 | locus YBL061C, strain skt5, active compounds read low 1.02 | locus YBR009C, strain hhf1, active compounds read low 1.03 | locus YBR023C, strain chs3, active compounds read low 1.03 | locus YBR171W, strain sec66, active compounds read low 1.03 | locus YBR231C, strain swc5, active compounds read low 1.02 | locus YBR279W, strain paf1, active compounds read low 1.01 | locus YCL011C, strain gbp2, active compounds read low 1.02 | locus YCL016C, strain dcc1, active compounds read low 1.02 | locus YCL061C, strain MRC1, active compounds read low 1.01 | locus YCL069W, strain vba3, active compounds read low 1.01 | locus YCR088W, strain abp1, active compounds read low 1.01 | locus YDL005C, strain med2, active compounds read low 1.01 | locus YDL040C, strain nat1, active compounds read low 1.01 | locus YDR001C, strain nth1, active compounds read low 1.02 | locus YDR069C, strain doa4, active compounds read low 1.02 | locus YDR137W, strain rgp1, active compounds read low 1.03 | locus YDR159W, strain sac3, active compounds read low 1.03 | locus YDR195W, strain ref2 1.01 | locus YDR297W, strain sur2, active compounds read low 1.01 | locus YDR334W, strain swr1, active compounds read low 1.01 | locus YDR335W, strain msn5, active compounds read low 1.01 | locus YDR392W, strain spt3, active compounds read low 1.02 | locus YEL003W, strain gim4, active compounds read low 1.02 | locus YEL037C, strain rad23, active compounds read low 1.01 | locus YEL061C, strain CIN8 (second series), active compounds read low 1.02 | locus YER015W, strain faa2, active compounds read low 1.01 | locus YER016W, strain bim1, active compounds read low 1.02 | locus YER111C, strain swi4, active compounds read low 1.01 | locus YER155C, strain BEM2 (second series), active compounds read low 1.04 | locus YFR010W, strain ubp6, active compounds read low 1.01 | locus YGL167C, strain pmr1, active compounds read low 1.03 | locus YGL173C, strain kem1, active compounds read low 1.02 | locus YGL227W, strain vid30, active compounds read low 1.02 | locus YGL240W, strain doc1, active compounds read low 1.02 | locus YGL253W, strain hxk2, active compounds read low 1.02 | locus YHR013C, strain ard1, active compounds read low 1.03 | locus YHR027C, strain rpn1, active compounds read low 1.02 | [1] 1.02 | [2] 1.01 | locus YHR142W, strain chs7, active compounds read low 1.01 | locus YJL092W, strain hpr5, active compounds read low 1.01 | locus YJL095W, strain BCK1 (second series), active compounds read low 1.01 | [3] 0.995 | locus YJL115W, strain asf1, active compounds read low 1.02 | locus YJL129C, strain trk1, active compounds read low 1.02 | locus YJL154C, strain vps35, active compounds read low 1.01 | locus YJL164C, strain tpk1, active compounds read low 1.02 | locus YJL166W, strain qcr8, active compounds read low 1.02 | locus YJL187C, strain SWE1, active compounds read low 1.01 | [4] 0.964 | locus YKL160W, strain elf1, active compounds read low 1.01 | locus YKR026C, strain gcn3, active compounds read low 0.994 | locus YKR091W, strain srl3, active compounds read low 1.01 | locus YLL001W, strain dnm1, active compounds read low 1.02 | locus YLL026W, active compounds read low 1.02 | locus YLL041C, strain sdh2, active compounds read low 1.02 | locus YLR027C, strain aat2, active compounds read low 1.02 | [5] 0.985 | locus YLR221C, strain rsa3, active compounds read low 1.01 | locus YLR258W, strain gsy2, active compounds read low 1.02 | locus YLR262C, strain YPT6 (second series), active compounds read low 1.02 | locus YLR320W, strain mms22, active compounds read low 1.02 | locus YLR342W, strain FKS1, active compounds read low 1.01 | locus YLR357W, strain rsc2, active compounds read low 1.04 | locus YLR370C, strain arc18, active compounds read low 1.02 | locus YLR384C, strain iki3, active compounds read low 1.02 | locus YML120C, strain ndi1, active compounds read low 1.01 | locus YMR058W, strain fet3, active compounds read low 1.01 | locus YMR125W, strain sto1, active compounds read low 1.03 | locus YMR129W, active compounds read low 1.01 | locus YMR205C, strain PFK2, active compounds read low 1.03 | locus YMR231W, strain pep5, active compounds read low 1.01 | locus YNL071W, strain lat1, active compounds read low 1.02 | [6] 0.954 | locus YNL209W, strain ssb2, active compounds read low 1.01 | locus YNL248C, strain rpa49, active compounds read low 0.992 | locus YNL322C, strain KRE1 (second series), active compounds read low 1.01 | locus YNR049C, strain mso1, active compounds read low 1.01 | locus YOR001W, strain rrp6, active compounds read low 1 | locus YOR070C, strain gyp1, active compounds read low 1.01 | locus YOR080W, strain dia2, active compounds read low 1.02 | locus YOR083W, strain WHI5, active compounds read low 1 | locus YOR106W, strain vam3, active compounds read low 1 | [7] 1.01 | locus YOR265W, strain rbl2, active compounds read low 1.01 | locus YOR270C, strain vph1, active compounds read low 1.03 | locus YOR290C, strain snf2, active compounds read low 1.03 | locus YPL051W, strain arl3, active compounds read low 1.03 | locus YPL078C, strain atp4, active compounds read low 1.01 | locus YPL106C, strain sse1, active compounds read low 1 | locus YPL240C, strain hsp82, active compounds read low 1.01 | [8] 0.994

C=C1CC[C@H](O)C/C1=C/C=C1\CCCC2(C)C1CCC2C(C)CCCC(C)C (stereo partly specified)
inactive: [1] 0.874 | [2] 0.925 | [3] 0.893 | [4] 0.943 | [6] 0.915 | [7] 0.896 | [8] 0.846
active: [5] 0.843
